Test results reported in PubChem BioAssay (NCATS).
Results filed as inconclusive are left out. Active and inactive are the calls of the source. Unless noted, calls come from the whole dose curve; as a rule, active = well fitted inhibition curve with a large enough effect; inconclusive = small, poorly fitted or top-dose-only effect; inactive = flat fitted curve, though single readings scatter.

Columns and labels:
CP250 = test: qHTS profiling for inhibitors of Plasmodium falciparum proliferation (AID 504749);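 note: 0% = DMSO vehicle and full inhibition = artemisinin control; nearly all actives have a fitted effect of over 60% in size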; details: P. falciparum in erythrocytes, SYBR Green DNA, 72 h; series mostly up to 28.7 µM
In short: (§1)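 SYBR Green fluorescence of parasite DNA, read after lysis and overnight dark incubation, measured growth over 72 h in erythrocyte culture at 0.3% parasitemia and 2.5% hematocrit. Data normalised to DMSO and 0.29 uM artemisinin, with plate-drift correction.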

CP252 = test: as above; details: P. falciparum in erythrocytes, SYBR Green DNA, 72 h; series mostly up to 28.7 µM
In short: as §1

CP256 = test: as above; details: P. falciparum in erythrocytes, SYBR Green DNA, 72 h; series mostly up to 28.7 µM
In short: as §1

CP260 = test: as above; details: P. falciparum in erythrocytes, SYBR Green DNA, 72 h; series mostly up to 28.7 µM
In short: as §1

CP262 = test: as above; details: P. falciparum in erythrocytes, SYBR Green DNA, 72 h; series mostly up to 28.7 µM
In short: as §1

CP265 = test: as above; details: P. falciparum in erythrocytes, SYBR Green DNA, 72 h; series mostly up to 28.7 µM
In short: as §1

CP266 = test: as above; details: P. falciparum in erythrocytes, SYBR Green DNA, 72 h; series mostly up to 28.7 µM
In short: as §1

CP268 = test: as above; details: P. falciparum in erythrocytes, SYBR Green DNA, 72 h; series mostly up to 28.7 µM
In short: as §1

CP269 = test: as above; details: P. falciparum in erythrocytes, SYBR Green DNA, 72 h; series mostly up to 28.7 µM
In short: as §1

CP286 = test: as above; details: P. falciparum in erythrocytes, SYBR Green DNA, 72 h; series mostly up to 28.7 µM
In short: as §1

CP291 = test: as above; details: P. falciparum in erythrocytes, SYBR Green DNA, 72 h; series mostly up to 28.7 µM
In short: as §1

CP297 = test: as above; details: P. falciparum in erythrocytes, SYBR Green DNA, 72 h; series mostly up to 28.7 µM
In short: as §1

CP305 = test: as above; details: P. falciparum in erythrocytes, SYBR Green DNA, 72 h; series mostly up to 28.7 µM
In short: as §1

CP315 = test: as above; details: P. falciparum in erythrocytes, SYBR Green DNA, 72 h; series mostly up to 28.7 µM
In short: as §1

CP325 = test: as above; details: P. falciparum in erythrocytes, SYBR Green DNA, 72 h; series mostly up to 28.7 µM
In short: as §1

CP329 = test: as above; details: P. falciparum in erythrocytes, SYBR Green DNA, 72 h; series mostly up to 28.7 µM
In short: as §1

DIV14 = test: as above; details: P. falciparum in erythrocytes, SYBR Green DNA, 72 h; series mostly up to 28.7 µM
In short: as §1

DIV30 = test: as above; details: P. falciparum in erythrocytes, SYBR Green DNA, 72 h; series mostly up to 28.7 µM
In short: as §1

Dd2 = test: as above; details: P. falciparum in erythrocytes, SYBR Green DNA, 72 h; series mostly up to 28.7 µM
In short: as §1

ECU = test: as above; details: P. falciparum in erythrocytes, SYBR Green DNA, 72 h; series mostly up to 28.7 µM
In short: as §1

FAB9 = test: as above; details: P. falciparum in erythrocytes, SYBR Green DNA, 72 h; series mostly up to 28.7 µM
In short: as §1

GB4 = test: as above; details: P. falciparum in erythrocytes, SYBR Green DNA, 72 h; series mostly up to 28.7 µM
In short: as §1

HB3 = test: as above; details: P. falciparum in erythrocytes, SYBR Green DNA, 72 h; series mostly up to 28.7 µM
In short: as §1

ICS = test: as above; details: P. falciparum in erythrocytes, SYBR Green DNA, 72 h; series mostly up to 28.7 µM
In short: as §1

JCK = test: as above; details: P. falciparum in erythrocytes, SYBR Green DNA, 72 h; series mostly up to 28.7 µM
In short: as §1

N140 = test: as above; details: P. falciparum in erythrocytes, SYBR Green DNA, 72 h; series mostly up to 28.7 µM
In short: as §1

P93_24 = test: as above; details: P. falciparum in erythrocytes, SYBR Green DNA, 72 h; series mostly up to 28.7 µM
In short: as §1

P94_40 = test: as above; details: P. falciparum in erythrocytes, SYBR Green DNA, 72 h; series mostly up to 28.7 µM
In short: as §1

PAD = test: as above; details: P. falciparum in erythrocytes, SYBR Green DNA, 72 h; series mostly up to 28.7 µM
In short: as §1

PC15 = test: as above; details: P. falciparum in erythrocytes, SYBR Green DNA, 72 h; series mostly up to 28.7 µM
In short: as §1

PC26 = test: as above; details: P. falciparum in erythrocytes, SYBR Green DNA, 72 h; series mostly up to 28.7 µM
In short: as §1

PC49 = test: as above; details: P. falciparum in erythrocytes, SYBR Green DNA, 72 h; series mostly up to 28.7 µM
In short: as §1

SC27B = test: as above; details: P. falciparum in erythrocytes, SYBR Green DNA, 72 h; series mostly up to 28.7 µM
In short: as §1

TAB109 = test: as above; details: P. falciparum in erythrocytes, SYBR Green DNA, 72 h; series mostly up to 28.7 µM
In short: as §1

TAB113 = test: as above; details: P. falciparum in erythrocytes, SYBR Green DNA, 72 h; series mostly up to 28.7 µM
In short: as §1

TAB165 = test: as above; details: P. falciparum in erythrocytes, SYBR Green DNA, 72 h; series mostly up to 28.7 µM
In short: as §1

W2 = test: as above; details: P. falciparum in erythrocytes, SYBR Green DNA, 72 h; series mostly up to 28.7 µM
In short: as §1

[1] = molecular target: Nuclear receptor subfamily 1 group I member 2 (Rattus norvegicus) (UniProt Q9R1A7); test: qHTS assay for small molecule activators of the rat pregnane X receptor (rPXR) signaling pathway (AID 651751; call rule not given here; note: 0% is about no effect); details: rPXR reporter cells, luciferase (One-Glo), 24 h
Nuclear receptor subfamily 1 group I member 2 (Rattus norvegicus), sequence (Q9R1A7 whole entry, looked up): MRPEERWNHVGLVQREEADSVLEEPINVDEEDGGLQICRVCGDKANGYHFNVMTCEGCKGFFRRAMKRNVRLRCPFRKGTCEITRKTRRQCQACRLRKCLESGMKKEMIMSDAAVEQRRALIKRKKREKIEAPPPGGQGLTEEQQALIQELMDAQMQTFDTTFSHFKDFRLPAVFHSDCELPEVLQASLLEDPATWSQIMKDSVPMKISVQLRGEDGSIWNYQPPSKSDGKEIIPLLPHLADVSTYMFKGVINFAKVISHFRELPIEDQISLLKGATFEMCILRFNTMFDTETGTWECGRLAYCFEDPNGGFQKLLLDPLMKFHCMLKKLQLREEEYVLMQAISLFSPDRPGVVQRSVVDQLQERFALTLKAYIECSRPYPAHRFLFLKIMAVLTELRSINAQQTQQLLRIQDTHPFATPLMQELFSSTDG

[2] = qHTS assay for small molecule activators of the human pregnane X receptor (PXR) signaling pathway (AID 720659; call rule not given here; note: 0% is about no effect)

C[C@@H]1[C@H](O)[C@@H](C)/C=C/C=C/C=C/C=C/C=C/C=C/C=C/[C@H](O[C@@H]2O[C@H](C)[C@@H](O)[C@H](N)[C@@H]2O)C[C@@H]2O[C@](O)(C[C@@H](O)C[C@@H](O)[C@H](O)CC[C@@H](O)C[C@@H](O)CC(=O)O[C@H]1C)C[C@H](O)[C@H]2C(=O)O
inactive: Potency (CP250) | Potency (CP252) | Potency (CP256) | Potency (CP260) | Potency (CP262) | Potency (CP265) | Potency (CP266) | Potency (CP268) | Potency (CP269) | Potency (CP286) | Potency (CP291) | Potency (CP297) | Potency (CP305) | Potency (CP315) | Potency (CP325) | Potency (CP329) | Potency (DIV14) | Potency (DIV30) | Potency (Dd2) | Potency (ECU) | Potency (FAB9) | Potency (GB4) | Potency (HB3) | Potency (ICS) | Potency (JCK) | Potency (N140) | Potency (P93_24) | Potency (P94_40) | Potency (PAD) | Potency (PC15) | Potency (PC26) | Potency (PC49) | Potency (SC27B) | Potency (TAB109) | Potency (TAB113) | Potency (TAB165) | Potency (W2) | max response [1] -0.988% | outcome [2]
